In all, about 59,000 compounds went through this assay and about 6,500 (11%) were called active. Inconclusive results (about 15%) are left out. Rule as the data show it: active = max dye-equivalent concentration above about 10 nM; inconclusive = mostly about 1.1 nM to 9.6 nM; inactive = weaker than that. The list comes from a sample in which actives are over-represented; it also holds similar structures and randomly drawn compounds.

A short description of this assay: qHTS Assay for Spectroscopic Profiling in A350 Spectral Region. As to conditions: Compound autofluorescence, 340/450 nm, Alexa 350 dye-equivalents; stronger effect = higher value.
For `COCCOC(=O)C1=C(C)NC(=O)CC1c1cc2c(cc1Br)OCO2` (stereo unspecified), the max dye-equivalent concentration result was “inactive”. The entry for `CC(=C1C(=O)c2ccccc2C1=O)N1CCN(c2ccccn2)CC1` is “inactive”; for `CC(C)CCNC(=O)CN(C(=O)Cn1nnc(-c2ccc(F)cc2)n1)C1CCCC1` it is “inactive”.

For `NCC(=O)[C@@H](O)[C@H](O)[C@H](O)CO`, the max dye-equivalent concentration result is “inactive”.

Take `COc1cc(C2C(C(=O)c3sc(C)nc3C)=C(O)C(=O)N2CCN(C)C)cc(OC)c1OC` (stereo unspecified): the max dye-equivalent concentration result is “inactive”. On to `Cc1cc(C(F)(F)F)n2ncc(-c3ccccc3)c2n1`, for which the max dye-equivalent concentration is 12 nM (active). For `CCOC(=O)c1[nH]cnc1C(=O)NC1CCCCC1` the value was “inactive”. The figure for `CCOC(=O)N1CC=C2C(C#N)=C(N)C(C#N)(C#N)[C@H](c3cccs3)[C@H]2C1` is 35 nM (active). For `Cc1ccc(C)n1-c1ccncc1` the value was “inactive”.

With `CCCCC[C@H](O)CCCC(=O)O`, the max dye-equivalent concentration entry is “inactive”. The entry for `CC(C)CCNC(=O)C1CCCN(S(=O)(=O)c2ccc(F)cc2)C1` (stereo unspecified) is “inactive”; for `COc1ccc(OC)c(N=Cc2c(O)[nH]c3ccccc23)c1` it is 64 nM (active). The entry for `COc1cccc(Cn2c(=O)c(C)nc3cnc(Oc4ccccc4)nc32)c1` is “inactive”; for `Cn1c(=O)[nH]c(=O)c2c1nc(Br)n2CCCCSc1nc2ccccc2o1` it is “inactive”. Consider `COc1ccc(C(=O)n2nc(-c3ccc(Cl)cc3)nc2N)cc1OC`, for which the max dye-equivalent concentration result was “inactive”.

In the case of `O=C(c1c(Cl)nc2sccn12)N1CCCc2ccccc21`, the max dye-equivalent concentration result is “inactive”. For `CCOC(=O)Cn1c2c(c(-c3ccccc3OC)cc1=O)CCCC2` the value was “inactive”. For `CNC(=O)C1CC(=O)N(Cc2ccc3c(c2)OCO3)C(=Nc2ccc(F)cc2)S1` (stereo unspecified) the value was “inactive”; for `c1ccc2c(Nc3ccncc3)nc(-c3ccc4c(c3)OCO4)nc2c1`, 11 nM (active); for `COc1ccc(OC)c2c(N)c(C#N)c(C(F)(F)C(F)(F)F)nc12`, 150 nM (active). For `O=C(N1CCOCC1)N(Cc1ccccc1)c1ccccn1` the value was “inactive”; for `O=C(Nc1cccc(F)c1)N1CC2(CCN(C(=O)c3csnn3)CC2)C1`, “inactive”. On to `Cc1cc(Cl)ccc1OCC(=O)Oc1c(Cl)c(Cl)c(Cl)c(Cl)c1Cl`, for which the max dye-equivalent concentration entry is “inactive”. Take `Cc1ccc(S(=O)(=O)C(C#N)c2nc3ccccc3nc2N2CCCC2)cc1C` (stereo unspecified): the max dye-equivalent concentration was 190 nM (active). The entry for `CCCCCn1c(SCCC(C)C)nc2c1c(=O)[nH]c(=O)n2C` is “inactive”. For `CN(C)c1nc2n(c(=O)n1)CCO2` the value was “inactive”. The entry for `COc1ccc(CCN(C)CCN2C(=O)c3ccccc3C2=O)cc1OC` is “inactive”; for `CCOc1ccc(CN(Cc2ccco2)C(c2cccs2)c2nnnn2C(C)(C)C)cc1` (stereo unspecified) it is “inactive”; for `C/C(N)=C(\C#N)C(=O)NCCc1ccccn1` it is 12 nM (active).

Turning to `COCCCNC(=O)CCc1nc2cccnc2n1Cc1ccc(OC)cc1`, the max dye-equivalent concentration result was “inactive”. The entry for `Cc1ccsc1C(C(=O)NC1CCCCC1)N(C(=O)Cc1cccs1)C1CC1` (stereo unspecified) is “inactive”; for `COc1ccc(OCc2ccc(-c3nc4ccccc4c(=O)n3N)o2)cc1` it is “inactive”.

For `O=C(c1ccc2c(c1)N(Cc1ccc(F)cc1)C(=O)CS2)N1CCOCC1`, the max dye-equivalent concentration entry is “inactive”. The figure for `Cc1cccn2c(=O)c3cc(C(=O)N4COCC4(C)C)n(C)c3nc12` is 900 nM (active). The entry for `COc1ccc(C2OC(=O)CC2C(=O)NC(C)C)cc1` (stereo unspecified) is “inactive”; for `O=C(Nc1cc(C(F)(F)F)ccc1Cl)c1cc(C2CC2)on1` it is “inactive”. `CCOC(=O)Cc1c(C)nc2c(C#N)c(C)nn2c1C`: the max dye-equivalent concentration is 11 nM (active).

`CCOC(=O)CNC(=O)CSc1nnc(-c2cccc(OC)c2)n1CC`: the max dye-equivalent concentration entry is “inactive”. On to `N#Cc1c2c(c(N3CCN(CCO)CC3)n3c1nc1ccccc13)CCCC2`, for which the max dye-equivalent concentration was 23 nM (active). For `COc1ccc(-c2nc(-c3ccccc3)no2)c(OC)c1` the value was “inactive”; for `COc1ccc2[nH]cc(CCNc3ncnc4ccc(-c5ccc(C(=O)N(C)C)cc5)cc34)c2c1`, “inactive”; for `CS(=O)(=O)N1CCC[C@@]2(CCN(c3ccncc3)C2)C1`, “inactive”.

Consider `CC(C[N+](C)(C)C)OC(N)=O` (stereo unspecified), for which the max dye-equivalent concentration result is “inactive”. For `O=C(Nc1nncs1)c1ccccc1NS(=O)(=O)c1cccs1` the value was 520 nM (active); for `CCOc1ccc(Nc2oc(Cc3ccccc3)nc2C#N)cc1`, “inactive”.

Consider `Cc1ccc(C(c2nnnn2CS(=O)(=O)c2ccc(C)cc2)N2CCC(C(N)=O)CC2)cc1` (stereo unspecified), for which the max dye-equivalent concentration result was “inactive”. The entry for `COc1ccccc1-c1cc(NCc2cccs2)ncn1` is “inactive”; for `CCN1C(=O)C(C(=O)NC(C)c2ccccc2)C2CC1(C)Oc1ccccc12` (stereo unspecified) it is “inactive”; for `CCOc1ccc(NC(=O)CC2NCCNC2=O)cc1` (stereo unspecified) it is “inactive”. For `COc1ccc(OC)c(C(c2nnnn2C(C)(C)C)N2CCc3ccccc3C2)c1` (stereo unspecified) the value was “inactive”; for `CCOC(=O)C1C(=O)C=C(c2ccc(OC)cc2)CC1c1ccco1` (stereo unspecified), 11 nM (active); for `Cc1cc(Cl)c(S(=O)(=O)NCC2CCCO2)cc1OCC(N)=O` (stereo unspecified), “inactive”.

For `C#CCNc1nc(C(C)C)nc2c1nnn2Cc1ccccc1F`, the max dye-equivalent concentration result is “inactive”. For `O=C1c2ccccc2C(=O)N1CCc1nn[nH]n1`, the max dye-equivalent concentration result is “inactive”. For `Cc1ccc(S(=O)(=O)N2CCCC2CO)cc1` (stereo unspecified) the value was “inactive”. With `Cc1ccc(C(=O)COc2cccc(NC(=O)c3ccco3)c2)cc1`, the max dye-equivalent concentration entry was “inactive”. For `CCC(=O)Nc1sc(C(=O)N2CCCCC2)c(C)c1C#N` the value was “inactive”.

Take `CC1CCc2sc3nc(N4CCN(CCO)CC4)n4ncnc4c3c2C1` (stereo unspecified): the max dye-equivalent concentration entry is “inactive”. The entry for `CCOC(=O)c1sc(NC(=O)CSc2nnc(-c3ccco3)o2)c(C(=O)OCC)c1C` is “inactive”. For `Cc1ccc(NC(=O)C2CC(c3ccc(F)cc3)=NO2)cc1` (stereo unspecified) the value was “inactive”. For `CN1CCN(c2ncc3nc(-c4ccc(Cl)cc4)c(=O)n(-c4ccccc4)c3n2)CC1` the value was 53 nM (active); for `O=S(=O)(O)CCN1CCOCC1`, “inactive”; for `O=c1c2cc3c(=O)n(CC4CCCO4)c(=O)c3cc2c(=O)n1CC1CCCO1` (stereo unspecified), “inactive”.

Take `COc1ccc(C(=O)NC(=O)CSc2nnc(-c3ccco3)n2-c2ccccc2)cc1`: the max dye-equivalent concentration entry was “inactive”. The entry for `CCN(CC)S(=O)(=O)c1cccc(C(=O)NCC(=O)OCC(=O)NCc2ccccc2)c1` is “inactive”; for `Cc1nc2ccccc2cc1O` it is 2500 nM (active). For `CS(=O)(=O)N1CCC2(CC1)CN(Cc1ccccc1)C2` the value was “inactive”; for `C#CCN1C(=O)C(O)(CC(=O)c2cc(OC)ccc2OC)c2ccccc21` (stereo unspecified), 14 nM (active).

Turning to `O=C(CN(c1ccc2c(c1)OCCO2)S(=O)(=O)c1ccccc1)Nc1ccc2c(c1)OCO2`, the max dye-equivalent concentration entry is “inactive”. As for `COc1ccc2[nH]c3ccc(OC)cc3c2c1`, the max dye-equivalent concentration is 150 nM (active).

On to `Cc1ccc(S(=O)(=O)N2CCC(N3CCCCCC3)CC2)cc1`, for which the max dye-equivalent concentration entry was “inactive”.

(Values after PubChem BioAssay AID590 (National Center for Advancing Translational Sciences (NCATS), 2007).)
